# High-throughput results (PubChem BioAssay)
# Compounds with a hit are over-represented: about 6% of the library has one in this group of screens.
# DRD3 antagonist: D3 dopamine receptor (human) antagonism; P35462; D3R cells, DiscoveRx beta-arrestin luminescence, antagonist mode; stronger effect = lower value; 2.5% of 360,000 active; max response, negative = inhibition, %; in the data active means max response below about -50%; inconclusive means no clear call, values can overlap the other calls; further: on the % scale 0 is the no-effect control and ±100 the full control effect
# Target sequence (P35462 whole entry, looked up): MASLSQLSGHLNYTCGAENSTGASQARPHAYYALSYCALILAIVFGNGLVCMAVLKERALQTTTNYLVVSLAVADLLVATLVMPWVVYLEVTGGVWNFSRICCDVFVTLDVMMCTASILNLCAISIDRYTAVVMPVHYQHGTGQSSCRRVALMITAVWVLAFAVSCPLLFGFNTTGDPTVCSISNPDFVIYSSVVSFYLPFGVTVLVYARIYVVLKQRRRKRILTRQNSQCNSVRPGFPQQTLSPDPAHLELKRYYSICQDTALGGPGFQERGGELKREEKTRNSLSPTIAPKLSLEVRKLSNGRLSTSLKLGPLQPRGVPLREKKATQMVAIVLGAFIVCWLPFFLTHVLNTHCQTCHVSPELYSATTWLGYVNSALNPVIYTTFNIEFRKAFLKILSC
#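 Cells plated overnight at 1500 cells/well, then exposed to library compounds with dopamine controls for 90 minutes at 37 degrees C. DiscoveRx reagent added for 30–60 minutes at room temperature; luminescence read, quantitative HTS format.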
# D1 ag: agonists of human D1 dopamine receptor; P21728; HEK293 T-REx D1 cells, calcium flux, agonist mode; activation, % at 2 µM; 1% of 360,000 active; AID 504660; in the data active means activation above about 30%; further: 0% is about no effect
#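 Agonism was scored from calcium flux recorded over 180 s (1 read/s) after pintool compound addition, following a 10-cycle baseline. Cells were inducible force-coupled HEK293 TREx D1, plated overnight at 30 C and loaded with no-wash calcium dye.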
# D1 antag: blocks dopamine activation of the human D1 receptor | P21728 | HEK293 TREx D1 cells, calcium flux, dopamine EC80; stronger effect = lower value | activity change, negative = inhibition, % at 10 µM | 3.2% of 360,000 active; in the data active means activity change below about -30%; further: on the % scale 0 is the no-effect control and ±100 the full control effect
#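 Using tetracycline-induced force-coupled D1 Hek293 cells and a calcium dye, signals were followed for 180 s after compound, then for 180 s after EC80 dopamine, to detect inhibitors.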
# D1 potentiator: potentiators of human D1 dopamine receptor; P21728; HEK293 TREx D1 cells, calcium flux, dopamine EC20 potentiation; potentiation, % at 10 µM; 0.036% of 360,000 active; in the data active means potentiation above about 30%; further: 0% is about no effect
# D3 ag: D3 dopamine receptor (human) agonism. 0.58% of 410,000 active. AID 652048. max activation, %. D3R DiscoveRx beta-arrestin cells, luminescence, 90 min. P35462; in the data active means max activation above about 30%; further: 0% is about no effect
#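 Agonist mode: compounds and dopamine controls were applied to plated cells for 90 min at 37 degrees C after an overnight attachment at 1500 cells/well. Luminescent read-out followed 30 - 60 minutes at room temperature with DiscoveRx detection reagent.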
# * marks the source's active call; other numbers are inactive results; ? = inconclusive; nt = no result given; ! = not confirmed by another sample.
SMILES,DRD3 antagonist,D1 ag,D1 antag,D1 potentiator,D3 ag
COc1cc2ccccc2cc1C(=O)N(CCN(C)C)c1nc2c(F)cc(F)cc2s1,-20,1,-36*,-6,-21
Cc1c(C(=O)Nc2ccc(F)c(Cl)c2)sc2nc3n(c(=O)c12)CCC3,nt,2,5,-2,8
CCCC[n+]1c2ccccc2cc2ccccc21,-94*,4,6,1,2
CCOc1ccc(NC(=O)C2CCN(C(=O)N3CC(C)Oc4ccc(Cl)cc43)CC2)cc1 (centres undefined),nt,3,-6,-1,4
Cc1cc(C)c2c(=O)[nH]c(SCC(=O)Nc3ccc(N(C)C)cc3)nc2n1,2,1,-35*,13,5
COc1cccc(N2CC(C(=O)Nc3ccc(C(=O)OC(C)C)cc3)CC2=O)c1 (centres undefined),4,17,-30*,-7,2
O=C(NC1CCCCC1)c1sc(=S)n2c1[nH]c(=O)c1ccccc12,?,29,-19,-6,7
Cn1c(=O)c2sccc2n2c(CCCC(=O)Nc3ccc(Oc4ccc(Cl)cc4)cc3)nnc12,nt,3,2,-6,11
CCCOc1ccc(NC(=O)CC2C(=O)N(c3ccccc3)C(=O)N2Cc2ccc(F)cc2)cc1 (centres undefined),nt,3,-13,-2,-6
CSCCC(C(=O)Nc1c(C)cccc1C)N(C)CCc1ccccc1 (centres undefined),11,nt,nt,nt,1
O=C(CN1CCN(Cc2ccc(F)cc2)CC1)Nc1nc2ccccc2s1,2,12,-30*,-3,-1
C/C(CC(=O)Nc1cccc(Cl)c1Cl)=N\NC(=O)c1ccccc1C,11,3,-43*,-7,2
O=C(Nc1ccc(N2CCN(Cc3ccccc3)CC2)cc1)c1ccco1,1,4,-30*,-4,-9
CCCCn1c(C)cc2c(c1=O)C1O[C@](c3ccc(OC)cc3)(Cc3cc(OC)c(OC)cc31)O2,nt,3,14,-3,nt
Cc1ccc2c(c1)/C(=N/OS(=O)(=O)c1ccccc1)CCS2,12,nt,nt,nt,-1
CC(=O)Nc1nc(NC(=O)/C=C/c2ccccc2)n(-c2ccccc2)n1,-72*,-1,-23,-8,-11
Cc1cc2c(s1)c1cnn(Cc3ccc(Cl)c(F)c3)c(=O)c1n2C,nt,5,-2,4,nt
CCc1cccc(NC(=O)C2CCC(CNS(=O)(=O)c3ccc(Br)s3)CC2)c1 (centres undefined),nt,8,6,2,-16
CC1(C)CC(NS(=O)(=O)c2ccc(F)cc2)CC(C)(C)N1,-58*,4,5,-2,-16
CCOC(=O)N1CCC(NC(=O)c2ccc3c(c2)N(Cc2ccc(Cl)cc2)C(=O)c2ccccc2S3=O)CC1 (centres undefined),nt,9,3,2,-6
O=c1c2oc3ccccc3c2n(Cc2ccccc2Cl)c(=O)n1Cc1ccco1,nt,-1,-6,-1,-9
CCN(Cc1ccccc1)S(=O)(=O)c1ccc(OC)cc1,3,6,-34*,4,-3
CCC(=O)N1CCc2cc(Br)cc(S(=O)(=O)N3CCC(C(=O)Nc4ccccc4F)CC3)c21,nt,3,-13,3,1
CO[C@H]1C=CO[C@@]2(C)Oc3c(C)c(O)c4c(O)c(cc(O)c4c3C2=O)NC(=O)/C(C)=C\C=C/[C@H](C)[C@H](O)[C@@H](C)[C@@H](O)[C@@H](C)[C@H](OC(C)=O)[C@@H]1C,nt,nt,nt,nt,-6
CCOc1ccc2c(c1)-c1c(ssc1=S)C(C)(C)N2,-74*,2,18,1,-10
SMILES,DRD3 antagonist,D1 ag,D1 antag,D1 potentiator,D3 ag
Cn1c(C(=O)NCCCN2CCN(c3ccc(F)cc3)CC2)cc2c(=O)n(C)c3ccccc3c21,-84*,nt,nt,nt,-14
C[C@H](CO)N1C[C@H](C)[C@@H](CN(C)C(=O)NC2CCCCC2)Oc2ccc(NC(=O)Cn3cnnn3)cc2C1=O,12,nt,nt,nt,-4
COc1ccc2c(Sc3ccccc3)c(C(=O)NCCc3ccc(Cl)cc3)[nH]c2c1,nt,4,5,-3,-2
CC1CCCCC1N(C)C1CCN(C(=O)CNC(=O)/C=C/c2cccc(Cl)c2)CC1 (centres undefined),-27,14,-31*,-2,0
Cc1ccccc1Cn1nc(C)c(NC(=O)c2cc3n(n2)C(C(F)F)CC(C(F)F)N3)c1C (centres undefined),10,-1,-51*,-2,-2
Cc1cc(C)c(NC(=O)Cn2ccn(-c3cccc(Cl)c3)c(=O)c2=O)c(C)c1,nt,6,-28,1,8
CCN(CC)CC1C(=O)N(c2ccc(OC)cc2)C1c1ccccc1 (centres undefined),3,8,-39*,-5,-4
COc1ccc(S(=O)(=O)NCCc2nnc3ccc(SCC(=O)Nc4ccc(C(F)(F)F)cc4)nn23)cc1,nt,-1,-4,-1,-11
CCOC(=O)CN(C(=O)CSc1nnc2c(n1)[nH]c1ccc(OC)cc12)c1ccc(F)cc1,-65*,2,3,1,-7
Cn1c(=O)n(Cc2ccccc2Cl)c2ccccc21,-14,0,20,-4,4
CCOC(=O)C1CCN(C(c2cccs2)c2sc3nc(C)nn3c2O)CC1 (centres undefined),-16,0,3,-10,-8
CN(C(=S)Nc1ccc(Oc2ccccc2)cc1)C1CCCCC1,?,6,-33*,0,-2
CCOC(=O)c1sc(NC(=O)/C=C/c2ccc(OCC)cc2)c(C(=O)OCC)c1C,nt,4,-7,-2,1
CCCN(CCC)C(=O)c1cc2c(=O)n3cccc(C)c3nc2s1,4,0,-60*!,3,-8
O=C(NCCc1cccs1)C1CCC(=O)N(CCc2cccc(F)c2)C1 (centres undefined),0,-1,2,2,3
CCN(CC)CCNC(=O)c1ccc(NC(=O)c2ccc(C(=O)c3ccccc3)cc2)cc1,9,2,-38*,-7,-15
CCOC(=O)CSc1n[nH]c(-c2cccnc2)n1,-23,nt,nt,nt,5
O=C(NC1CCCCC1)C(c1ccccc1)N(Cc1ccco1)C(=O)c1csnn1 (centres undefined),-4,2,0,1,-7
COc1ccc(NS(=O)(=O)c2ccc(N3CCCCS3(=O)=O)cc2)cc1Cl,nt,20,-30*,0,-15
COc1ccc(C(=O)C(CCC(CNC(C)(C)C)C(=O)c2ccc(OC)cc2)CNC(C)(C)C)cc1 (centres undefined),-55*,16,-37*,-11,-17
O=c1[nH]ncc2c3ccccc3n(Cc3cccc(Cl)c3)c12,-7,52*,13,-4,-5
COc1ccc(-c2noc(COc3ccc(Br)cc3C)n2)cc1OC,nt,33*,2,-1,2
Clc1nc(Nc2ccc(N3CCOCC3)cc2)c2ccccc2n1,-7,3,-12,-2,-2
